Here are results for five molecules from PubChem BioAssay.

The subject of experiment [1] is PRMT1 (protein arginine N-methyltransferase 1). Put plainly: PRMT1 binders on small-molecule microarrays, primary screen, biochemical, small-molecule microarray, 635 nm fluorescence (AID 1088).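 Note: binding of Prmt1 protein to compounds spotted on small-molecule microarray slides.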 Conditions: small-molecule microarray binding, higher = more signal.
Experiment [2] can be described thus: yeast growth modulation, basal conditions, primary screen, YJM789 clinical isolate, OD600, 24 h (AID 1089).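 Note: growth of clinical yeast isolate S. cerevisiae YJM 789 seeded 1000 cells per well; test concentration not given here.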 Conditions: S. cerevisiae YJM789 growth, higher = more signal, called active from +8 up or from −8 down.
Experiment [3] in a line: fission yeast growth modulation, primary screen, strain 972, OD600, 24 h, no modulator (AID 1090).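 Note: basal condition with compound alone and no growth modifier present; test concentration not given here.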 Conditions: S. pombe 972 growth, higher = more signal, called active from +8 up or from −8 down.
Experiment [4] in a line: S. cerevisiae growth modulation with rapamycin, primary screen, strain BY4716, OD600, 96 h (AID 1091). Note: test concentration not given here. Conditions: higher = more signal, called active from +8 up or from −8 down.
The target of experiment [5] is Torsin-1A-interacting protein 2 (Homo sapiens) (UniProt Q8NFQ8). Kind of experiment: LULL1 binders on small-molecule microarray, primary screen, cell lysate, human LULL1 lysate, 635/667 nm fluorescence (AID 1092).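 Note: probe is lysate of COS7 cells overexpressing human LULL1; score merges per-feature 667 nm fluorescence with signal-to-noise.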 Conditions: hLULL1 lysate binding, 635 nm fluorescence, higher = more signal.
Sequence of Torsin-1A-interacting protein 2 (Homo sapiens) (Q8NFQ8 whole entry, looked up): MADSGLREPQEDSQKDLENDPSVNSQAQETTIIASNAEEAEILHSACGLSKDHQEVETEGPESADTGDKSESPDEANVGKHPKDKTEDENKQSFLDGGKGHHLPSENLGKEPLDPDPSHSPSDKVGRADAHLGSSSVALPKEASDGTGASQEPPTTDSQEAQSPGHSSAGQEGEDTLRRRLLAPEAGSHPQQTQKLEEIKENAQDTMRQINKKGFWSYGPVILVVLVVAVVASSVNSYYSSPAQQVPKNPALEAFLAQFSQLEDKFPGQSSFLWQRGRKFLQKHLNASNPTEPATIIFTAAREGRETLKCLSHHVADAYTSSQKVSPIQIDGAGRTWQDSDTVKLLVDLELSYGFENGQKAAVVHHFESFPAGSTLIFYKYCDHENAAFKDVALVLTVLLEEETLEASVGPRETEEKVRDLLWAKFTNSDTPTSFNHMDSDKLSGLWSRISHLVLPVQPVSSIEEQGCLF
Experiment [6] in a line: E. coli growth modulation, two-sided OD650, primary screen, E. coli filamentation project, strain DRC41, 24 h (AID 1093).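 Note: MC1000 strain lacking acrAB efflux and sulA so SOS filamentation is blocked; test concentration not given here.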 Conditions: OD650, 24 h, higher = more signal, called active from +8 up or from −8 down.
Experiment [7] can be described thus: small-molecule microarray binders of probe aLefty2, primary screen, biochemical, biotinylated probe, 635/667 nm fluorescence (AID 1094).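 Note: score merges spot fluorescence near 667 nm with spot signal-to-noise ratio.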 Conditions: higher = more signal.
The subject of experiment [8] is Noggin (protein binding on small-molecule microarray). Put plainly: Noggin binders on small-molecule microarray, primary screen, biochemical, 635/667 nm fluorescence (AID 1095).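 Note: score merges 667 nm feature fluorescence with signal to noise over triplicate slides.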 Conditions: 635 nm fluorescence, higher = more signal.
Experiment [9] deals with Neurogenic locus notch homolog protein 3 (Homo sapiens) (UniProt Q9UM47). Put plainly: NOTCH3 binders on small-molecule microarray, primary screen, biochemical, 635/667 nm fluorescence (AID 1096). Conditions: NOTCH3 binding, 635 nm fluorescence, higher = more signal.
Sequence of Neurogenic locus notch homolog protein 3 (Homo sapiens) (Q9UM47 whole entry, looked up): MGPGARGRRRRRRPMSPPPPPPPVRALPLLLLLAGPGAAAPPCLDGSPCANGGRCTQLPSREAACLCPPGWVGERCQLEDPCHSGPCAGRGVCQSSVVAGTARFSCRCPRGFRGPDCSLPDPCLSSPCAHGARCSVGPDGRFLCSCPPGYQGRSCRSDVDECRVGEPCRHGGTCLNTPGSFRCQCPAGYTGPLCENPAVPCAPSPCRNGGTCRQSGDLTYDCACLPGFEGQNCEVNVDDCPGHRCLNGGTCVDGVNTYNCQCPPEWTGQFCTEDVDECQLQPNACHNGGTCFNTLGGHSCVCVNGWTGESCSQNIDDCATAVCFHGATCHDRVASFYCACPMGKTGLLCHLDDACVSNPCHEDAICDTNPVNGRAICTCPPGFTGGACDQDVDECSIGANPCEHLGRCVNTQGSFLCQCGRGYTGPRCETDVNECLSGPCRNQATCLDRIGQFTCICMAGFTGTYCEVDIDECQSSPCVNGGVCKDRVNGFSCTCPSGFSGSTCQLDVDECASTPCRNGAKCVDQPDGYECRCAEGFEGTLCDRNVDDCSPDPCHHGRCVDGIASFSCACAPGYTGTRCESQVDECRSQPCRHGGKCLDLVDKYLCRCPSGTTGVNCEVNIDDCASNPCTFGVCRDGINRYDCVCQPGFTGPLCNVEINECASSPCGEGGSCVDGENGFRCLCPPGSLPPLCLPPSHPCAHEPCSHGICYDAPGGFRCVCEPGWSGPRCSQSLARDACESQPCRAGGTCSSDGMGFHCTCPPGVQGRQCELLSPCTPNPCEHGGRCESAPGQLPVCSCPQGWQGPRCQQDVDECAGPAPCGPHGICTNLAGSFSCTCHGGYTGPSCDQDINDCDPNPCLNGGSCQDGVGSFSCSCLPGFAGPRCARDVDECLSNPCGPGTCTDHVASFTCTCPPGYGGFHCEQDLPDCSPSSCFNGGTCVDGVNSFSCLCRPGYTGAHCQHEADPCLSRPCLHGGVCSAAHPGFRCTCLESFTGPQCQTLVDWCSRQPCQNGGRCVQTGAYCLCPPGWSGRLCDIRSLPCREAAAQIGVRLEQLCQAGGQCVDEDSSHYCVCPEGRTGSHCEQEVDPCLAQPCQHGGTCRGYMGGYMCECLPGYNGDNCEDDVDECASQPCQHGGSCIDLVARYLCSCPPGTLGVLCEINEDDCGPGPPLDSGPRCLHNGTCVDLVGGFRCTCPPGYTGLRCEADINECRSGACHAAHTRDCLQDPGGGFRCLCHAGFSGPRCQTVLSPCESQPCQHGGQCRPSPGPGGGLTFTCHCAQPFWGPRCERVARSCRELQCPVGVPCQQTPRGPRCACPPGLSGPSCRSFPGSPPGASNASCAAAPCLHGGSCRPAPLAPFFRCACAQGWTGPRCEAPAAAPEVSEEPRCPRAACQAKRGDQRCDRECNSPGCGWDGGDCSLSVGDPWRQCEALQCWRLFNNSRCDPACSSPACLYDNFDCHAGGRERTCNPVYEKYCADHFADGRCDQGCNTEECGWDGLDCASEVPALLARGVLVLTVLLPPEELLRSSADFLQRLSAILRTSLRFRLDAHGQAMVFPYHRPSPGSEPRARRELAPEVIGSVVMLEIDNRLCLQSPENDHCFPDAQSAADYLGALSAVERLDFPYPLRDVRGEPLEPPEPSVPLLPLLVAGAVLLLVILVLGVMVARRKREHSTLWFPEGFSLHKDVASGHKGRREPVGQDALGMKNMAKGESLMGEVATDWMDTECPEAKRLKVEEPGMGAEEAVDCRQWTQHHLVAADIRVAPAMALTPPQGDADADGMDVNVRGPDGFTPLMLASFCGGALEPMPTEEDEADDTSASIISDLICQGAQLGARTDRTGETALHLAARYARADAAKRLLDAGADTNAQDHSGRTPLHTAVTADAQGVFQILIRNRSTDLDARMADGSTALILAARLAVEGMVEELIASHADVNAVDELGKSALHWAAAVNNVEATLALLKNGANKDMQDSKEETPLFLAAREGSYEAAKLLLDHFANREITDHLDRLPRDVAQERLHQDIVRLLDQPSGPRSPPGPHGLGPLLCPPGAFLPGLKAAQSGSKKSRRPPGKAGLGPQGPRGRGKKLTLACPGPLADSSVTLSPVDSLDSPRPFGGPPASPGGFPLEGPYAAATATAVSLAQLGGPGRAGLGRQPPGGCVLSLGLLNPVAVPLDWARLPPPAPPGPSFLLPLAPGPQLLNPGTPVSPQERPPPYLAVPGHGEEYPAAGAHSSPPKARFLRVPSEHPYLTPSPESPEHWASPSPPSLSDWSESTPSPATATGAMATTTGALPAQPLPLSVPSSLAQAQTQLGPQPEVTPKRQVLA
The nature of experiment [10]: small-molecule microarray binders of probe aEGFR, primary screen, biochemical, biotinylated probe, 635/667 nm fluorescence (AID 1097).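 Note: probe is a biotinylated anti-EGFR antibody binding compounds printed on slides; score combines fluorescence near 667 nm and signal to noise of each spot.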 Conditions: higher = more signal.
The test system of experiment [11] is Plasmodium falciparum Sir2 (PF13_0152, Sir2A). Kind of experiment: pfSir2 binders on small-molecule microarrays, primary screen, biochemical, small-molecule microarray, 635 nm fluorescence (AID 1098).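 Note: score merges spot fluorescence intensity with its signal-to-noise ratio.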 Conditions: small-molecule microarray binding, fluorescence 635 nm; higher = more signal.
Experiment [12] in a line: small-molecule microarray binders of probe aDKK1, primary screen, biochemical, biotinylated probe, 635/667 nm fluorescence (AID 1099).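 Note: score merges 667nm spot fluorescence with signal to noise across triplicate slides; reference of the scale not given here.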 Conditions: higher = more signal.
The nature of experiment [13]: small-molecule microarray binders of probe aCHRDL2, primary screen, biochemical, biotinylated probe, 635/667 nm fluorescence (AID 1100). Conditions: higher = more signal.
Experiment [14] in a line: splicing luciferase reporter signal modulators, primary screen, spliceosome inhibition project, cell-based, HEK293, splice +/- reporter (AID 1101).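 Note: HEK293 cells carrying a splicing-competent luciferase reporter gene; test concentration not given here.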 Conditions: luminescence, 24 h, higher = more signal, called active from +8 up or from −8 down. Background: Reporter assays use an easily measured gene product as a stand-in for the process of interest.
Experiment [15] deals with Fibroblast growth factor 10 (Homo sapiens) (UniProt O15520). Kind of experiment: FGF10 binders on small-molecule microarrays, primary screen, biochemical, small-molecule microarray, 635 nm fluorescence (AID 1102). Conditions: FGF10 binding, fluorescence 635 nm, higher = more signal.
Sequence of Fibroblast growth factor 10 (Homo sapiens) (O15520 whole entry, looked up): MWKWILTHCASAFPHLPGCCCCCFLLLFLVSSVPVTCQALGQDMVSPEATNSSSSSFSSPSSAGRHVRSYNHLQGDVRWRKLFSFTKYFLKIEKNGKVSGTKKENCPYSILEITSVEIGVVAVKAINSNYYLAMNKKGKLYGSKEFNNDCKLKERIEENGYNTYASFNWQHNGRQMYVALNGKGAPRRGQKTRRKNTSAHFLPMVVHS
For experiment [16], the system named is glycogen synthase kinase-3 (GSK3A per assay name; protocol says GSK3B). Kind of experiment: GSK3 binders on small-molecule microarrays, primary screen, biochemical, small-molecule microarray, 635 nm fluorescence, GSK3A (AID 1103). Note: the record names both GSK3A and GSK3B. Conditions: small-molecule microarray binding, fluorescence 635 nm; higher = more signal.
Experiment [17] addresses Epidermal growth factor receptor (Homo sapiens) (UniProt P00533). Kind of experiment: EGFR binders on small-molecule microarrays, primary screen, biochemical, small-molecule microarray, 635 nm fluorescence (AID 1104).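 Note: score merges 667 nm emission intensity with spot signal to noise over triplicate slides.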 Conditions: EGFR binding, higher = more signal.
Experiment [18] concerns the target Follistatin-related protein 3 (Homo sapiens) (UniProt O95633). Kind of experiment: FSTL3 binders on small-molecule microarrays, primary screen, biochemical, small-molecule microarray, 635 nm fluorescence (AID 1105).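 Note: score merges emission near 667 nm and signal to noise per printed spot across three slides.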 Conditions: FSTL3 binding, higher = more signal.
Experiment [19] has as its target Dickkopf-related protein 1 (Homo sapiens) (UniProt O94907). Kind of experiment: DKK1 binders on small-molecule microarrays, primary screen, biochemical, small-molecule microarray, 635 nm fluorescence scan (AID 1106).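 Note: score merges emission near 667 nm with signal to noise over three replicate slides.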 Conditions: DKK1 binding, higher = more signal.
Experiment [20] deals with Inhibin beta A chain (activin A). Kind of experiment: INHBA (activin A) binders on microarrays, primary screen, biochemical, small-molecule microarray, 635 nm fluorescence scan (AID 1107).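 Note: mouse activin A protein probed at 4.33 µg/mL on printed slides; score merges bound-protein fluorescence near 667 nm with spot signal-to-noise.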 Conditions: small-molecule microarray binding, higher = more signal.

Each structure is given as a SMILES string. Calls of active or inactive are those of the source.

Sequence of Dickkopf-related protein 1 (Homo sapiens) (O94907 whole entry, looked up): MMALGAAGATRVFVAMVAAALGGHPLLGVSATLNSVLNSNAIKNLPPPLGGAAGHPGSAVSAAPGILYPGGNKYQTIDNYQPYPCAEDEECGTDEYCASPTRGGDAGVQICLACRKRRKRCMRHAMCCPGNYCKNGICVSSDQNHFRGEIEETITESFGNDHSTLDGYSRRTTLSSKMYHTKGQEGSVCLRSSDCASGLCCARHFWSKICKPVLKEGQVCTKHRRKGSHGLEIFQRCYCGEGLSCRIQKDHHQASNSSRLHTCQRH
Sequence of Epidermal growth factor receptor (Homo sapiens) (P00533 whole entry, looked up): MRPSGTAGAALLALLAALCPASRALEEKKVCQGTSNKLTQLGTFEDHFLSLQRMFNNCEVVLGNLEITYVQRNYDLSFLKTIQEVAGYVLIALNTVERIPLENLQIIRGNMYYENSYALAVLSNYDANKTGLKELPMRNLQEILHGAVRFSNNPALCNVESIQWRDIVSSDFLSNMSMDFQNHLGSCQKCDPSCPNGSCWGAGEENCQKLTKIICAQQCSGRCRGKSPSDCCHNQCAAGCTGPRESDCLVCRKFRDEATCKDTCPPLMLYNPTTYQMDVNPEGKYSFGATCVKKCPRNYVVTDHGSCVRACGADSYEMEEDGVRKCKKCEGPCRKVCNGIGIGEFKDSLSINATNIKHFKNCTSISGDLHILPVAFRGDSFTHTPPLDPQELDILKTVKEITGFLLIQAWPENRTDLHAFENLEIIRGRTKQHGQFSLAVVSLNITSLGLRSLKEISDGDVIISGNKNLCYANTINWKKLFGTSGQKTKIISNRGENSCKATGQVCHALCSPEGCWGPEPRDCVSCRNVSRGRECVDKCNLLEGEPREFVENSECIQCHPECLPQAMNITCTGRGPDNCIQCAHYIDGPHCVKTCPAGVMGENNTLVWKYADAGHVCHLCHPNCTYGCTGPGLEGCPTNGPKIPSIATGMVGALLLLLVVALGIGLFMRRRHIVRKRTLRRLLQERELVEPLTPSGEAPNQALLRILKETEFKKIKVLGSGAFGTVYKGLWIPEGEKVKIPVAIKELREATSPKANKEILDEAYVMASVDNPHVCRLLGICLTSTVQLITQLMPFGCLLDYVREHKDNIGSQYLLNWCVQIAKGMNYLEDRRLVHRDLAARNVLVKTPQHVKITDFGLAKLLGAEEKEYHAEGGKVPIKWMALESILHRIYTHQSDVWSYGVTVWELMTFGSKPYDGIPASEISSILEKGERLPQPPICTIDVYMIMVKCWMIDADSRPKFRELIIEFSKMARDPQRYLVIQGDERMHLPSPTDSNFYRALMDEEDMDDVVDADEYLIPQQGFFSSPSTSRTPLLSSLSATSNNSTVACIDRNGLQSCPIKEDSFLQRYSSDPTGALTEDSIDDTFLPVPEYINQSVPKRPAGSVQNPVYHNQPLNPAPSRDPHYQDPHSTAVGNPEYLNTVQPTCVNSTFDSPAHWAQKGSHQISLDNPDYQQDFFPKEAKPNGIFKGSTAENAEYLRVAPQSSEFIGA
Sequence of Follistatin-related protein 3 (Homo sapiens) (O95633 whole entry, looked up): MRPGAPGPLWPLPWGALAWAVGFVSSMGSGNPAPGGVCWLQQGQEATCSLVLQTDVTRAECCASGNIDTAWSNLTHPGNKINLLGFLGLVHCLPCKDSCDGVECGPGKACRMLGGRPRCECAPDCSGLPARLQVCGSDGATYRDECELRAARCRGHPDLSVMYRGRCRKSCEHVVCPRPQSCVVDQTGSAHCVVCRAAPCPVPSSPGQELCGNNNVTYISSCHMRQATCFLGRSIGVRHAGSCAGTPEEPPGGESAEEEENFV

Consider `COc1ccccc1CN1C(=O)c2ccccc2[C@@]2(Cc3ccccc3N(CC(F)(F)F)C2=O)[C@@H]1c1ccc(CO)cc1`, for which the composite z-score in experiment [1] is 0.955; in [5] it was 0.104; in experiment [7] it was -0.332; in experiment [8], 1.18; in experiment [9], 0.538; in [10] it was -0.322. For the same molecule, the composite z-score in experiment [11] is 0.144; in [12] it was -0.435; in [13], -0.167; in experiment [15] it was 0.507; in [16], 0.524; in experiment [17], 0.414. Moreover, the composite z-score turned out to be 0.614 in experiment [18], 0.564 in [19] and 1.03 in experiment [20]. Further, the z-score in [2] is 0.17 (inactive); in experiment [3], 0.181 (inactive); in experiment [4], -1.7 (inactive); in experiment [6], 1.07 (inactive); in [14] it was 1.49 (inactive).
With `O=C(NCC(F)(F)F)[C@@H]1c2ccccc2C(=O)N(Cc2ccccc2C(F)(F)F)[C@H]1c1ccc(CO)cc1`, the composite z-score in experiment [1] is 0.928; in experiment [5], 1.28; in experiment [7], -0.062; in [8], -0.416; in experiment [9], -0.258; in experiment [10], -0.274. Moreover, the composite z-score is 1.78 in [11]; 0.757 in experiment [12]; 0.805 in [13]; -0.141 in experiment [15]; -0.677 in [16]; -0.79 in experiment [17]. Also, the results for the composite z-score in experiment [18], in experiment [19] and in experiment [20] were -0.604, -0.377 and 0.547, respectively. Besides, the z-score in [2] was -0.268 (inactive); in experiment [3], -0.205 (inactive); in experiment [4], -0.503 (inactive); in experiment [6] it was 0.31 (inactive); in experiment [14], -0.335 (inactive).
Regarding `CC(C)[Si](C#C[Si](C(C)C)(C(C)C)C(C)C)(O[C@H](C)c1cn([C@H](CO)Cc2ccccc2)nn1)C(C)C`, the composite z-score in [1] was 0.857; in experiment [5], 1.76; in experiment [7], -0.0961; in experiment [8], -0.0066; in [9], 0.407; in experiment [10], -0.133. The composite z-score is 0.107 in experiment [11]; -0.229 in experiment [12]; -0.316 in [13]; 0.0848 in experiment [15]; 0.229 in [16]; 0.0255 in experiment [17]. For the same molecule, the results for the composite z-score in [18], in [19] and in experiment [20] were -0.0447, 0.377 and 0.201, respectively. The z-score is -0.653 (inactive) in experiment [2]; -0.644 (inactive) in [3]; -0.356 (inactive) in experiment [4]; 1.51 (inactive) in experiment [6]; -0.0126 (inactive) in experiment [14].
With `CCCCO[C@H]1C[C@H]2C(I)=C[C@@H]1C(=O)[C@]21CO1`, the composite z-score is -0.429 in [1]; -1.03 in experiment [5]; -0.126 in experiment [7]; 0.359 in [8]; 0.0532 in experiment [9]; -0.19 in experiment [10]. The composite z-score was 1.08 in [11]; -0.37 in experiment [12]; -0.529 in experiment [13]; 0.104 in [15]; -0.487 in [16]; 0.0707 in [17]. The composite z-score stood at 0.127 in [18], 0.668 in experiment [19] and 0.173 in experiment [20]. Also, the z-score in experiment [2] was -1.88 (inactive); in experiment [3], -4.81 (inactive); in experiment [4] it was -1.68 (inactive); in experiment [6] it was -1.25 (inactive); in experiment [14], -0.26 (inactive).
Consider `NC(=O)NCC#Cc1ccc2c(c1)[C@]1(C(=O)N2)[C@H](C(=O)NC[C@H](O)c2ccccc2)[C@H]2C(=O)O[C@H](c3ccccc3)[C@H](c3ccccc3)N2[C@@H]1c1ccc(OCCO)cc1`, for which the composite z-score in experiment [1] was 0.889; in experiment [5], 1.21; in experiment [7], 0.156; in experiment [8] it was -0.0728; in [9], 0.0556; in experiment [10], -0.0078. Besides, the composite z-score in experiment [11] was 0.0395; in [12] it was 0.72; in experiment [13], 0.879; in [15] it was 0.566; in [16], 0.0382; in experiment [17], -0.464. The figures for the composite z-score in [18], in experiment [19] and in experiment [20] were 0.0489, -0.246 and 1.04, respectively. The z-score in experiment [2] was 2.75 (inactive); in [3] it was 0.682 (inactive); in experiment [4] it was 3.73 (inactive); in [6] it was 1.63 (inactive); in experiment [14], 0.822 (inactive).
